# Results reported in publication PMC7862700, “An all-to-all approach to the identification of sequence-specific readers for epigenetic DNA modifications on cytosine”.
# Tests used:
# Test in all cases: DAPPL (digital affinity profiling via proximity ligation, sequencing); 10 mM Tris-HCl pH 7.5, 50 mM NaCl, 1 mM DTT, 4% glycerol, room temperature, 30 min; GST-TFs on glutathione beads, 16-mer random dsDNA library, 0.1% formaldehyde crosslink after washing; high values mean tight binding
# Details in all cases: protein: recombinant; tags: N-terminal GST; dsDNA, one strand shown
# FLI1 = target: T1, FLI1 (Homo sapiens, UniProt Q01543 1-452)
# T1 sequence: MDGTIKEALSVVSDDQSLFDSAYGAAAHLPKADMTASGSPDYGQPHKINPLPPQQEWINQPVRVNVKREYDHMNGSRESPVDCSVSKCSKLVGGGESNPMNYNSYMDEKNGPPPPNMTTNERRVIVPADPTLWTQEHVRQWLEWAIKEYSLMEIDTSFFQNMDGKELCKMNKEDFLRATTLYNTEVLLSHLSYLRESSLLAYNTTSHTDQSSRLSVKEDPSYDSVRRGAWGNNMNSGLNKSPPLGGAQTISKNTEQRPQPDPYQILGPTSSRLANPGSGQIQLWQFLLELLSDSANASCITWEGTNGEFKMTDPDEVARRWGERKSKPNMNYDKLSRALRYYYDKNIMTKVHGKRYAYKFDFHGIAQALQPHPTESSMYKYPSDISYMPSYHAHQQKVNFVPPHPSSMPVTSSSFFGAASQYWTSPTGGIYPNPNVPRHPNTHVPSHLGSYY
# Outline: (§1)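 Binding signal is defined as a hexamer's read frequency for one factor over its frequency for the tag-only sample. To obtain reads, GST-fused human transcription factors were expressed in yeast, captured on glutathione beads, barcoded with DNA and pooled with that sample. Pools met 200 nmole of a 16-mer random double-stranded DNA library in Tris/NaCl/DTT/glycerol buffer for 30 min at room temperature before washing, 0.1% formaldehyde crosslinking, proximity ligation (BsaI/T4 ligase, 1 h, 37 °C), PCR and Illumina NextSeq500 sequencing.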
# ELK1 = target: T2, ELK1 (Homo sapiens, UniProt P19419 1-428)
# T2 sequence: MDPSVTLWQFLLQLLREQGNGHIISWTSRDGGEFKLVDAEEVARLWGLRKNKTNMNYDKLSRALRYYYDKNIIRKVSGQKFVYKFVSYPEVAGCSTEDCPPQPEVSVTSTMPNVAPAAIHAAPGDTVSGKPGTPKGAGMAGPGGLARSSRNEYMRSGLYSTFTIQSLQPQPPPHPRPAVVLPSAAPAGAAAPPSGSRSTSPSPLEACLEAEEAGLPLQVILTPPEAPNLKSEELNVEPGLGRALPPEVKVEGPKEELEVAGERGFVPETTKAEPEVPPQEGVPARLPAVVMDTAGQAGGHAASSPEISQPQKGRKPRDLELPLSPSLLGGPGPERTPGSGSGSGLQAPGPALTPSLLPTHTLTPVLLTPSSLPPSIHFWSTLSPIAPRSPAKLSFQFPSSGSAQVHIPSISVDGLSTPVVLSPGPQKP
# Outline: as §1
# GABPA = target: T3, GABPA (Homo sapiens, UniProt Q06546 1-454)
# T3 sequence: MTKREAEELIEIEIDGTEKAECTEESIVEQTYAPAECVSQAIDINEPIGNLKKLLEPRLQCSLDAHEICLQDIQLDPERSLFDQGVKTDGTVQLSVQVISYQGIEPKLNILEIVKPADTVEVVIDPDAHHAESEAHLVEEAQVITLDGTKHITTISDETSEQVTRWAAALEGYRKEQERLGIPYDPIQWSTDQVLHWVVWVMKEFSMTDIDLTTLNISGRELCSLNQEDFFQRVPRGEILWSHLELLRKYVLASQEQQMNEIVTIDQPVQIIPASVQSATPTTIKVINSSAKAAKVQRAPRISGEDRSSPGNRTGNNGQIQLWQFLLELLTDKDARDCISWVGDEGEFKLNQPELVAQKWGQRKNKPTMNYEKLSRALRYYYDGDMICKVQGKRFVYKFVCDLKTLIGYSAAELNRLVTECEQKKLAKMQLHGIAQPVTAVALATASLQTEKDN
# Outline: as §1
# ERG = target: T4, ERG (Homo sapiens, UniProt P11308 1-479)
# T4 sequence: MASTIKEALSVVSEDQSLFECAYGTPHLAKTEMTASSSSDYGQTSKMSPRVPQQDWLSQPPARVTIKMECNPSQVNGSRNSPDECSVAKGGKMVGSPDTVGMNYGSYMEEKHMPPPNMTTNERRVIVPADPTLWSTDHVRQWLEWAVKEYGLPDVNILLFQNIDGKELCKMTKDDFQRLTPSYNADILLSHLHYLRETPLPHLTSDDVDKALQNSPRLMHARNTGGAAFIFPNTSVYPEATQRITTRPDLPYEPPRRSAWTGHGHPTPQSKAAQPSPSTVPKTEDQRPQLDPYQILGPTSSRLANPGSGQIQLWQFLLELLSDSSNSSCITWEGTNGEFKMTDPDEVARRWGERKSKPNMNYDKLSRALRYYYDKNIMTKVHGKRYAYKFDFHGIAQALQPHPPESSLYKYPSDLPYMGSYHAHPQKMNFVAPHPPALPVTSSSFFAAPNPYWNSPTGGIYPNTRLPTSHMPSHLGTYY
# Outline: as §1
# ELF1 = ELF1 (Homo sapiens, UniProt P32519 1-619)
# Outline: as §1
# EHF = target: T5, EHF (Homo sapiens, UniProt Q9NZC4 1-300)
# T5 sequence: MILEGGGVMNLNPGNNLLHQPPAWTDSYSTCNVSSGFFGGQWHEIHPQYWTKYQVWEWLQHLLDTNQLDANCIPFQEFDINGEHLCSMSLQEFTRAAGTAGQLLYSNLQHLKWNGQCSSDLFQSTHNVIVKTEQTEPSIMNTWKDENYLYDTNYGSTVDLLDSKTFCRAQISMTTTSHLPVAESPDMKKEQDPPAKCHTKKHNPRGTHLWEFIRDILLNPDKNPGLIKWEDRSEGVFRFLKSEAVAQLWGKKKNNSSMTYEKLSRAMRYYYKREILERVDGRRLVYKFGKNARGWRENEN
# Outline: as §1
# SPI1 = SPI1 (Homo sapiens, UniProt P17947 1-270)
# Outline: as §1
# SPIB = SPIB (Homo sapiens, UniProt Q01892 1-262)
# Outline: as §1
# ELK3 = target: T6, ELK3 (Homo sapiens, UniProt P41970 1-407)
# T6 sequence: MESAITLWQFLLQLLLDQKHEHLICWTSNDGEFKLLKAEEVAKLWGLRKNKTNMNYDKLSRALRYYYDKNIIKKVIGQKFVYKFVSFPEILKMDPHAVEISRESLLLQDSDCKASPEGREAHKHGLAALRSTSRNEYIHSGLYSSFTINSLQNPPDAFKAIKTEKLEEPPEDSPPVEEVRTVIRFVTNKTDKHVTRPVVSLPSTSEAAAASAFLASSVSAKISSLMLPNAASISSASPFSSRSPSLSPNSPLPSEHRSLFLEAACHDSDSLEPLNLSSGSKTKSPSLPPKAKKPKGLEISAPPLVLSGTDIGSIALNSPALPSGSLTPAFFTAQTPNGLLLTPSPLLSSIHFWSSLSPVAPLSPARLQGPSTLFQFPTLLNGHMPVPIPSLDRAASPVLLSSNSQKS
# Outline: as §1
# ELF1, sequence (P32519 whole entry): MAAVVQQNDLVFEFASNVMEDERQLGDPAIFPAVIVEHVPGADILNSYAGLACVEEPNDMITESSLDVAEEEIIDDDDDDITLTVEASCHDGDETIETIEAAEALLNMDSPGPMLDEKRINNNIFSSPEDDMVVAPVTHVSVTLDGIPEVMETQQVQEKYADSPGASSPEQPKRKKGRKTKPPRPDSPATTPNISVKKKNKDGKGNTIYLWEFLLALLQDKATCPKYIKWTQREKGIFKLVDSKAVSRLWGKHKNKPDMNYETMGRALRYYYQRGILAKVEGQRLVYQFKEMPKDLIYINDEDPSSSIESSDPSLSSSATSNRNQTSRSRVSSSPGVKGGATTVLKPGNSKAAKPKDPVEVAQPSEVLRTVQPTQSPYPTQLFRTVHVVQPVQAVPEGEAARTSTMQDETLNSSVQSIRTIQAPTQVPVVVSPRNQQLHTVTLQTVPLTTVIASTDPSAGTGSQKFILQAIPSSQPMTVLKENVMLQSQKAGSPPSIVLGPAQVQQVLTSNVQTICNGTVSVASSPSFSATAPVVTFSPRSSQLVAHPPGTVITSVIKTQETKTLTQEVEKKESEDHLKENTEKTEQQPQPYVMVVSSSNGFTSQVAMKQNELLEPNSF
# SPIB, sequence (Q01892 whole entry): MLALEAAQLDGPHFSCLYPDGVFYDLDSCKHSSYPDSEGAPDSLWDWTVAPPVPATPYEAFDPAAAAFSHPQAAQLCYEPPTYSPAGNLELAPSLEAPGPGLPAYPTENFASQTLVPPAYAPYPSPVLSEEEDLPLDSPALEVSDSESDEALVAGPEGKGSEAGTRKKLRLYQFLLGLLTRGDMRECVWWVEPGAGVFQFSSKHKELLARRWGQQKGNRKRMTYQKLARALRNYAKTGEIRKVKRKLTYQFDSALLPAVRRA
Sequence,binding signal (FLI1),binding signal (ELK1),binding signal (GABPA),binding signal (ERG),binding signal (ELF1),binding signal (EHF),binding signal (SPI1),binding signal (SPIB),binding signal (ELK3)
TCCCTG,"1.28 fold enrichment (6-mer frequency, TF over GST control)","1.25 fold enrichment (6-mer frequency, TF over GST control)","1.36 fold enrichment (6-mer frequency, TF over GST control)","1.28 fold enrichment (6-mer frequency, TF over GST control)","1.32 fold enrichment (6-mer frequency, TF over GST control)","1.33 fold enrichment (6-mer frequency, TF over GST control)","1.29 fold enrichment (6-mer frequency, TF over GST control)","1.35 fold enrichment (6-mer frequency, TF over GST control)","1.14 fold enrichment (6-mer frequency, TF over GST control)"
AATATT,"1.39 fold enrichment (6-mer frequency, TF over GST control)","1.29 fold enrichment (6-mer frequency, TF over GST control)","1.29 fold enrichment (6-mer frequency, TF over GST control)","1.18 fold enrichment (6-mer frequency, TF over GST control)","1.36 fold enrichment (6-mer frequency, TF over GST control)","1.32 fold enrichment (6-mer frequency, TF over GST control)","1.23 fold enrichment (6-mer frequency, TF over GST control)","1.34 fold enrichment (6-mer frequency, TF over GST control)","1.42 fold enrichment (6-mer frequency, TF over GST control)"
CATAAC,"1.09 fold enrichment (6-mer frequency, TF over GST control)","1.2 fold enrichment (6-mer frequency, TF over GST control)","1.15 fold enrichment (6-mer frequency, TF over GST control)","1.1 fold enrichment (6-mer frequency, TF over GST control)","1.22 fold enrichment (6-mer frequency, TF over GST control)","1.09 fold enrichment (6-mer frequency, TF over GST control)","1.16 fold enrichment (6-mer frequency, TF over GST control)","1.13 fold enrichment (6-mer frequency, TF over GST control)","1.18 fold enrichment (6-mer frequency, TF over GST control)"
AACACG,"1.26 fold enrichment (6-mer frequency, TF over GST control)","1.23 fold enrichment (6-mer frequency, TF over GST control)","1.1 fold enrichment (6-mer frequency, TF over GST control)","1.22 fold enrichment (6-mer frequency, TF over GST control)","1.18 fold enrichment (6-mer frequency, TF over GST control)","1.14 fold enrichment (6-mer frequency, TF over GST control)","1.17 fold enrichment (6-mer frequency, TF over GST control)","1.13 fold enrichment (6-mer frequency, TF over GST control)","1.16 fold enrichment (6-mer frequency, TF over GST control)"
GAATTC,"1.41 fold enrichment (6-mer frequency, TF over GST control)","1.29 fold enrichment (6-mer frequency, TF over GST control)","1.31 fold enrichment (6-mer frequency, TF over GST control)","1.36 fold enrichment (6-mer frequency, TF over GST control)","1.31 fold enrichment (6-mer frequency, TF over GST control)","1.43 fold enrichment (6-mer frequency, TF over GST control)","1.43 fold enrichment (6-mer frequency, TF over GST control)","1.38 fold enrichment (6-mer frequency, TF over GST control)","1.38 fold enrichment (6-mer frequency, TF over GST control)"
GATAAT,"1.04 fold enrichment (6-mer frequency, TF over GST control)","1.05 fold enrichment (6-mer frequency, TF over GST control)","1.13 fold enrichment (6-mer frequency, TF over GST control)","1.03 fold enrichment (6-mer frequency, TF over GST control)","1.02 fold enrichment (6-mer frequency, TF over GST control)","1.09 fold enrichment (6-mer frequency, TF over GST control)","1.09 fold enrichment (6-mer frequency, TF over GST control)","1.12 fold enrichment (6-mer frequency, TF over GST control)","1.12 fold enrichment (6-mer frequency, TF over GST control)"
AAAGAA,"1.18 fold enrichment (6-mer frequency, TF over GST control)","1.24 fold enrichment (6-mer frequency, TF over GST control)","1.23 fold enrichment (6-mer frequency, TF over GST control)","1.27 fold enrichment (6-mer frequency, TF over GST control)","1.28 fold enrichment (6-mer frequency, TF over GST control)","1.32 fold enrichment (6-mer frequency, TF over GST control)","1.32 fold enrichment (6-mer frequency, TF over GST control)","1.24 fold enrichment (6-mer frequency, TF over GST control)","1.3 fold enrichment (6-mer frequency, TF over GST control)"
GAACCC,"1.12 fold enrichment (6-mer frequency, TF over GST control)","1.19 fold enrichment (6-mer frequency, TF over GST control)","1.16 fold enrichment (6-mer frequency, TF over GST control)","1.18 fold enrichment (6-mer frequency, TF over GST control)","1.14 fold enrichment (6-mer frequency, TF over GST control)","1.13 fold enrichment (6-mer frequency, TF over GST control)","1.16 fold enrichment (6-mer frequency, TF over GST control)","1.06 fold enrichment (6-mer frequency, TF over GST control)","1.19 fold enrichment (6-mer frequency, TF over GST control)"
